Bioassay records: PubChem, several laboratories
FBA Mtb inh = inhibitors of M. tuberculosis fructose-bisphosphate aldolase. purified M. tuberculosis FBA, fluorescence read-out. AID 588726. inhibition, % at 1 µM. 2.3% of 360,000 active. P9WQA3; in the data active means inhibition above about 27%;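 further: 0% = vehicle and 100% = reference inhibitor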
Target sequence (P9WQA3 whole entry, looked up): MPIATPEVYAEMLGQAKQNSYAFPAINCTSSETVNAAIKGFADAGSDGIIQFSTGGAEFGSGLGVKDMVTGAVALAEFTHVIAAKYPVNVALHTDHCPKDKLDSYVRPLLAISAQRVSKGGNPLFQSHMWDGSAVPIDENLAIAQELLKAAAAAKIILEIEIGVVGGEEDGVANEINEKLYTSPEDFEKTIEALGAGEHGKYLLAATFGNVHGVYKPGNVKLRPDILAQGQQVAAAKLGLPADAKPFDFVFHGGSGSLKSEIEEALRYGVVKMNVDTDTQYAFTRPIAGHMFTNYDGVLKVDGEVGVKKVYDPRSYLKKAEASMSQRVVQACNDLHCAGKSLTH
GDH-TPI counter-1 = inhibits GDH-TPI coupling enzymes, artifact for Mtb FBA screen | GDH-TPI coupled enzyme counterscreen, NADH absorbance | inhibition, % at 4.8 µM | 1.2% of 360,000 active | AID 588335;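 further: 0% = DMSO wells and 100% = wells lacking the enzyme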
Mtb bLac sens = beta-lactam sensitization of Mtb H37Rv. M. tuberculosis H37Rv growth with meropenem, percent inhibition. inhibition, % at 25 µM. 0.27% of 330,000 active. AID 434955; call rule not given here;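 further: growth measured after seven days incubation then overnight dye step; 0% = bacteria only wells and 100% = bacteria with antibiotic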
CCHF vOTU inh-1 = blocks the CCHF virus ovarian tumor domain protease; inhibition, % at 11.5 µM; 0.55% of 370,000 active; CCHFV vOTU protease, Pep-AMC fluorescence; further: 0% = vehicle wells with enzyme and 100% = no enzyme wells
RecA splice inh = blocks M. tuberculosis RecA intein splicing; P9WHJ3; inhibition, % (test concentration not listed); 0.75% of 290,000 active; cell-free RecA intein splicing, fluorescence; in the data active means inhibition above about 30%;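 further: 0% = vehicle wells and 100% = reference inhibitor control wells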
Mtb FBA confirm = Mtb FBA inhibition, confirmed. inhibition, % at 1 µM. purified M. tuberculosis FBA, fluorescence read-out. AID 651616. 78% of 5,600 active. shares compounds with FBA Mtb inh; in the data active means inhibition above about 27%;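 further: 0% = vehicle wells and 100% = reference inhibitor wells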
GDH-TPI counter-2 = counter-screen for M. tuberculosis FBA inhibitors: GDH-TPI coupled enzyme inhibition; GDH-TPI coupled enzyme counterscreen, fluorescence; inhibition, % at 1 µM; shares compounds with FBA Mtb inh; 81% of 5,600 active; in the data active means inhibition above about 10%
CCHF vOTU inh-2 = confirmation of CCHF virus vOTU protease inhibitors; 17% of 1,900 active; shares compounds with CCHF vOTU inh-1; inhibition, % at 11.5 µM; Recombinant CCHFV vOTU, Pep-AMC fluorescence
* = called active by the depositor; i = inactive; ? = inconclusive; . = not tested or not shown; + = active, no number. Compounds with a hit are over-represented: about 4.2% of the library has one in this group of screens. Unless noted, no stated cut-off is given here; in the data, active means inhibition above about 30%; inactive means the rest.

SMILES | FBA Mtb inh | GDH-TPI counter-1 | Mtb bLac sens | CCHF vOTU inh-1 | RecA splice inh | Mtb FBA confirm | GDH-TPI counter-2 | others
Cn1cccc1/C=N\NC(=O)c1cncc(Br)c1 | -0.7 | 25.8 | 32.9 | -9.5 | -1.7 | . | .
CCN(C(=O)[C@@H]1CC(=O)O[C@@H]1c1ccccc1)c1ccccc1 | . | . | . | -2.3 | . | . | .
COc1ccc2sc3ccccc3c(=O)c2c1 | 7.0 | 9.7 | 34.8 | -14.6 | -353.1 | . | .
COc1cc(OC)cc(C(=O)N2CCCC(c3nc(-c4ccc(C)o4)no3)C2)c1 (stereo unspecified) | 31.2* | 0.8 | -6.3 | 14.0 | 0.3 | 1.9 | -6.1
Cc1ccc(S(=O)(=O)N2CCCC2C(=O)N2CCN(c3ccccc3)CC2)cc1 (stereo unspecified) | . | . | . | -4.1 | . | . | .
O=C(Nc1ccc(-c2nc3c(ccc4ccccc43)o2)cc1)c1ccco1 | 54.5* | 48.2* | 8.6 | -32.5 | 4.4 | 106.6* | 102.8*
COc1ccc(/C=N/n2c(=O)[nH]c3c([nH]c4ccc(C)cc43)c2=O)cc1CN1CCOCC1 | 92.9* | 14.2 | . | . | -1.1 | 127.2* | 101.3*
Cc1cccnc1Sc1c([N+](=O)[O-])ncn1C | 1.9 | 5.3 | 11.0 | 2.4 | . | . | .
CC1(C(=O)N(CC(=O)NC2CCCC2)Cc2ccccc2)CC(=O)N=C2C=CC=CN21 (stereo unspecified) | 109.2* | 6.5 | 0.9 | -67.0 | -0.3 | 139.6* | 108.5*
Cc1cccc(CCNC(=O)Cn2ncc3c2-c2cc(C)ccc2OC3)c1 | . | . | . | 0.1 | . | . | .
COc1ccc(-c2cc(C(=O)NN=Cc3ccc(O)c(OC)c3)[nH]n2)cc1 | . | . | . | 0.7 | . | . | .
COc1cc(OC)cc(-c2nnc(Nc3nc4c(F)cccc4s3)o2)c1 | 30.3* | 27.1 | 10.9 | 2.9 | . | 83.8* | 76.3*
CCCCN(CC)C(=O)c1cc2cc3ccc(OC)cc3nc2o1 | 40.7* | 34.3* | 76.8 | -63.3 | 1.3 | 98.3* | 78.2*
CC(=O)Nc1cc(-c2ccccc2F)cn2c(-c3ccccc3)cnc12 | 4.6 | -3.6 | . | -7.6 | . | . | .
O=S(=O)(c1ccccc1)c1ccc(NCc2ccco2)cc1 | 2.3 | -1.2 | 69.9 | 8.8 | 2.9 | . | .
Cc1cc(N2CCNC[C@H]2C)ccc1N1CCN(Cc2ccccc2)[C@@H](C)C1 | . | . | . | 4.5 | . | . | .
N#Cc1ccc(-c2ccc(OCC(=O)NCCc3ccccc3)cc2)cc1 | 37.6* | 4.5 | 3.8 | 11.9 | -2.2 | 4.7 | 1.8
O=C(O)C1CCN(S(=O)(=O)c2cccs2)CC1 | 31.6* | -2.3 | -4.0 | 2.1 | -1.1 | 57.2* | 36.3*
O=C1C=CC(=O)N1c1ccc(-c2nc3ccccc3o2)cc1 | 65.2* | 20.0 | . | . | . | -2.9 | -5.2
COc1ccc(-c2nc3ccccc3s2)cc1 | 17.9 | 0.4 | . | -15.3 | . | . | .
CCOC(=O)c1oc2c(c1C)C(=O)CCC2 | -1.0 | 0.8 | 4.8 | -1.0 | 1.3 | . | .
CCOc1c2ccc(C(=O)NCc3ccc4c(c3)OCO4)cc2nn1CCOC | 49.4* | -5.8 | -0.3 | -42.3 | -1.7 | 1.9 | -5.2
CCN(CC)C(=O)COc1ccc2c(c1)C(=O)CC(C)(C)O2 | 59.1* | 9.1 | 0.8 | -89.1 | -16.3 | 87.4* | 71.5*
Oc1ccc(-c2nc3ccccc3s2)cc1 | 94.4* | 12.1 | 81.8 | -34.4 | 4.2 | 75.4* | 63.2*
COc1ccc(CNC(=O)C[C@H]2C[C@H](C(=O)N3CCCCC3)[C@@]3(C)c4[nH]c5cc(-c6ccco6)ccc5c4CCN3C2=O)cc1OC | 28.1* | 10.4 | . | -15.4 | . | 78.7* | 56.4*
SMILES | FBA Mtb inh | GDH-TPI counter-1 | Mtb bLac sens | CCHF vOTU inh-1 | RecA splice inh | Mtb FBA confirm | GDH-TPI counter-2 | others
O=C(c1cccn2c(=O)c3cc(Cl)ccc3nc12)N1CCOCC1 | 45.1* | 17.6 | ? | -71.3 | -190.2 | -2.6 | -3.9
Cc1cccc(Cc2c(C)nc3c(C(=O)NCc4ccco4)cnn3c2C)c1 | 31.4* | 4.9 | . | -13.3 | -1.7 | 194.3* | 148.5*
CCCC(=O)Nc1ccc2c(c1)nc1n2CCN(CCOC)C1 | 33.4* | 4.7 | -3.6 | -8.9 | -5.4 | + | 178.8*
Cc1csc2ncc(C(=O)NCCc3ccccc3)c(=O)n12 | 51.7* | 29.1 | -6.0 | -61.0 | 1.4 | 122.1* | 103.7*
Cc1cccc(C(=O)c2ccccc2C(=O)O)c1O | -1.9 | 10.8 | -1.1 | 7.6 | 2.5 | . | .
O=C1c2ccccc2C(=O)c2c([N+](=O)[O-])ccc(O)c21 | 0.4 | 6.2 | 6.5 | -3.9 | . | . | .
Cc1cccc(C=Nc2ccccc2C(N)=O)c1 | 35.6* | 2.1 | -3.6 | -81.8 | -2.1 | 139.9* | 100.9*
O=C(COC(=O)/C=C/c1ccccc1)NCC1CCCO1 (stereo unspecified) | -0.7 | -8.6 | -3.5 | -9.6 | -0.5 | . | .
O=C(Nc1cccc(Br)c1)OC1CC2CC1[C@H]1CCCCN1[C@H]2Cc1ccccc1 (stereo partly specified) | . | . | . | -4.3 | . | . | .
c1ccc(CNc2cnccn2)cc1 | 69.3* | 14.3 | 5.6 | -68.7 | -0.5 | 107.5* | 93.5*
CCCc1nc2ccc(N)cc2c(=O)n1Cc1ccccc1Cl | 27.9* | 0.8 | 2.3 | -3.8 | 0.3 | 105.3* | 83.2*
CS(=O)(=O)c1ccc(-c2sc3cc4c(cc3c2C(=O)NN2CCOCC2)OCO4)cc1 | 47.9* | 37.1* | 5.4 | -60.6 | . | 103.8* | 85.2*
CCOCCCn1c(N)c(C(=O)Nc2sc3c(c2C(=O)OC)CCCC3)c2nc3ccccc3nc21 | 45.7* | 22.4 | 6.0 | 30.9* | -0.2 | 187.5* | 153.2* | CCHF vOTU inh-2=-5.1
COC(=O)c1cc(C2(c3c[nH]c4ccccc34)CCN(C(=O)OC(C)(C)C)CC2)n2ccccc12 | . | . | . | 1.3 | . | . | .
COc1ccc2nc3oc(C(=O)NCCCOC(C)C)cc3cc2c1 | 110.9* | 13.2 | -7.1 | -82.0 | 0.6 | 7.1 | 2.1
COc1ccccc1-c1ccc(OCCCN2CCC(C(O)(c3ccccc3)c3ccccc3)CC2)cc1 | . | . | . | 5.1 | . | . | .
CCOc1cc(C(=O)NCc2ccc3c(c2)OCO3)cc(OCC)c1OCC | 1.2 | 8.6 | 3.3 | 14.9 | . | . | .
CCCc1cc(=O)oc2cc(C)cc(OCC(=O)N3CCC(C(=O)O)CC3)c12 | 96.5* | 9.8 | -10.2 | -42.2 | 2.2 | 72.7* | 64.7*
CCCCn1c(NC(=O)c2ccco2)c(C(=O)OCC)c2nc3ccccc3nc21 | 79.8* | 25.0 | 17.2 | 55.4* | -64.6 | 2.3 | 1.4 | CCHF vOTU inh-2=-97.0
